The list is not random: actives were taken first. Their share in the collection is about 19%.
Shiga inhibitor: blocks Shiga toxin action in Vero cells. Vero cells, Shiga toxin protein synthesis inhibition reporter. inhibition, % at 38.7 µM. 9.2% of 290,000 active; in the data active = inhibition mostly above about 28%, no sharp cut-off; inactive = mostly below about 43%; also: 0% is about no effect
Pf growth 96h: P. falciparum growth inhibition at 96 hour, primary screen for plastid delayed-death inhibitors; P. falciparum luciferase reporter growth, 96 h; 6.9% of 320,000 active; Potency, µM (highest dose often 28.7 µM), for the others: at the highest dose activity change, negative = inhibition, actives largely listed as inhibitors; also: potency is read from the fitted curve at half-maximal effect; % is scaled to controls: 0 for no effect and ±100 for the full control effect
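P. falciparum expressing integrated firefly luciferase grown in erythrocytes (2% hematocrit, 0.05% parasitemia final) with compounds for 96 hours at 37 C, 5% CO2. Growth inhibition read as loss of luminescence after adding luciferase detection reagent.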
Cycloheximide cs: counter-screen hit for Shiga toxin inhibitors, cycloheximide. cell reporter, cycloheximide protein synthesis inhibition counterscreen. max response, %. 12% of 300,000 active. AID 2314; in the data active = max response mostly above about 13%, no sharp cut-off; inactive = mostly below about 14%; also: read at 38.3 µM for the half of the compounds with a filed dose; 0% is about no effect
MARV entry inh: blocks Marburg virus binding to or entry into cells; Marburg virus pseudotyped entry inhibition, cell reporter; Potency, µM (series often up to 37.8 µM), without a hit: top-dose activity change, negative = inhibition, most hits filed as inhibitors; 1.8% of 300,000 active; AID 540276; calls by dose curve; tested in HEK293 cells; also: potency is read from the fitted curve at half-maximal effect; % is scaled to controls: 0 for no effect and ±100 for the full control effect
Pf growth 48h: inhibits P. falciparum growth in the first generation, 48 h. 5.9% of 310,000 active. Potency, µM (top dose mostly 28.7 µM), inactives show at the highest dose activity change, negative = inhibition, hits mostly inhibitors. P. falciparum luciferase growth in erythrocytes, 48 h; also: potency is read from the fitted curve at half-maximal effect; % is scaled to controls: 0 for no effect and ±100 for the full control effect
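Erythrocytes infected with P. falciparum carrying an integrated firefly luciferase reporter (2% hematocrit, 0.1% parasitemia final) were exposed to compounds in RPMI 1640 with 0.5% Albumax at 37 C, 5% CO2. Growth inhibition was scored as reduced luminescence.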
Lassa entry inh: inhibitors of Lassa virus binding or cell entry. Lassa virus pseudotype entry inhibition, cell reporter. Potency, µM (series often up to 37.9 µM), for the others: top-dose activity change, negative = inhibition, most hits filed as inhibitors. 1.2% of 300,000 active. AID 540256; calls by dose curve; tested in HEK293 cells; also: potency is read from the fitted curve at half-maximal effect; % is scaled to controls: 0 for no effect and ±100 for the full control effect; nearly all actives have a fitted effect of over 50% in size
* marks the source's active call; other numbers are inactive results; u = inconclusive; x = not tested or not shown; [ ] = remark or other dose. Unless noted, calls follow the shape of the dose curve; as a rule, active = well fitted inhibition curve with a large enough effect; inconclusive = small, poorly fitted or top-dose-only effect, or another doubt; inactive = no such curve, though single readings can be large or run the other way.

SMILES	Shiga inhibitor	Pf growth 96h	Cycloheximide cs	MARV entry inh	Pf growth 48h	Lassa entry inh
COc1ccc(-c2nnn(Cc3ccccc3)n2)cc1OC	x	38%	11*	-18%[46.1 µM]	-5%	u
CCN(CC)C(=O)CSc1nc(Cc2ccccc2)nc2ccccc12	-5	u	-2	x	6%	x
CN1CCN(c2ccc(S(=O)(=O)N3CCOCC3)cc2NC(=O)CC(C)(C)C)CC1	x	-24%	x	x	-14%	x
CC(C(=O)Nc1cc([N+](=O)[O-])ccc1Cl)N1CCN(c2ccc(O)cc2)CC1 (stereo unspecified)	-4	13µM*	-2	u	-27%	-9%
C=CCNCCCOc1ccc(C)cc1Br	65*	18%	27*	u	55%	u
O=C(CN1C(=O)NC2(CCCCC2)C1=O)Nc1ccc2[nH]c(=O)[nH]c2c1	x	20%	x	x	0%	x
O=C(NC1CCC(O)CC1)c1ccc(Br)o1 (stereo unspecified)	x	x	x	-27%	x	u
COC(=O)N/N=C1\CCCc2ccccc21	1	10%	-3	-1%	7%	6%
Cc1ccc(-c2noc(-c3cccs3)n2)cc1	67*	u	70*	-28%	299%	-25%
Cc1ccc(CNC(=O)c2ccc3c(c2)NC(=O)C(N2CCOCC2)S3)cc1 (stereo unspecified)	1	5%	-3	-17%[46.1 µM]	u	u
Cc1ccc2c3c(cccc13)-c1ccccc1C2=O	14	307%	28*	-2%	31%	u
CCOc1ccc(-n2c(SCC(N)=O)nc3sc4c(c3c2=O)CCN(C)C4)cc1	-6	0.66µM*	-1	-6%	1.5µM*	u
Cn1c2c(c(=O)n(C)c1=O)C(c1ccc(Br)cc1)C(C#N)=C(N)N2 (stereo unspecified)	1	u	-3	x	53%	x
COC(=O)CN(c1cccc(OC)c1)S(C)(=O)=O	27	5.9µM*	1	20%	7%	8%
COC(=O)C(CC(=O)CNC(=O)c1ccccc1)NC(=O)c1ccccc1 (stereo unspecified)	x	x	x	5%[46.1 µM]	x	0%[46.1 µM]
CN(C)c1nc(C(N)=O)nc(N2CCOCC2)n1	-10	-24%	-7	-2%	x	4%
Cc1ccccc1-c1noc(-c2ccccc2C(=O)O)n1	39	34%	15*	5%[46.1 µM]	24%	5%
S=C1NC2=C(C(c3ccc(Br)cc3)N1)N1CCC2CC1 (stereo unspecified)	-11	36%	-1	-1%	47%	21%
CC(=O)Nc1ccc(S(=O)(=O)N(C)CC(=O)Nc2ccc(Br)cc2F)cc1	x	-9%	x	5%	u	2%[46.1 µM]
CC1(C)Cc2cccc(Oc3ccc(S(=O)(=O)N4CCCCC4)cn3)c2O1	-9	u	1	-3%	13µM*	-25%
C=CCN1C(=NC(=O)CCC)SC2CS(=O)(=O)CC21 (stereo unspecified)	11	53%	-6	25%	-4%	-4%
CC1(C)OC(c2ccccc2)=C/C(=C/C=Nc2ccccc2)O1	35*	u	16*	-6%	u	-14%
O=C(CCNC(=O)c1ccc(Br)cc1)NC1CCCc2ccccc21 (stereo unspecified)	x	3%	x	2.2µM*	u	7.1µM*
CCCS(=O)(=O)c1c(S(=O)(=O)CCC)c2cnccn2c1C(=O)c1ccc(CC)cc1	-4	x	-3	-1%	3.3µM*	6%
O=S(=O)(c1ccccc1)N(CC(O)CN1CCOCC1)c1ccccc1 (stereo unspecified)	-9	34%	-3	21%[46.1 µM]	13%	4%
SMILES	Shiga inhibitor	Pf growth 96h	Cycloheximide cs	MARV entry inh	Pf growth 48h	Lassa entry inh
CCOc1ccc(CCNC(=O)C2CCCN(c3nn4c(=O)cc(C)nc4s3)C2)cc1OCC (stereo unspecified)	-13	0.15µM*	-2	u	u	-3%
COCCCNC(=O)c1cccn2c(=O)c3cc4ccccc4cc3nc12	84*	55%	69*	u	69%	u
CC1=Nc2cc(C(=O)NCCc3ccc(Cl)cc3)ccc2Sc2ccc(C)cc21	x	x	x	7.9µM*	x	u
COc1cccc(CNC(=O)CCC(=O)N2CC(C)Sc3ccccc32)c1 (stereo unspecified)	x	x	x	x	x	-1%[46.1 µM]
O=C(NCc1cc2ccccc2[nH]1)C1CCC(=O)N(CCCN2CCCC2=O)C1 (stereo unspecified)	-5	10µM*	12	x	2%	x
Cc1sc2nc(SCC(=O)NCc3ccco3)n(CCc3ccccc3)c(=O)c2c1C	-1	-1%	-1	u	12µM*	-23%
c1csc(-c2csc(-c3cccs3)n2)c1	118*	90%	30*	28%	138%	u
C=CCN1C(=O)c2cccc3c(Br)ccc(c23)C1=O	6	42%	4	-10%[46.1 µM]	4%	-19%[46.1 µM]
COC(=O)c1sccc1NC(=S)Nc1cc(C)ccc1OC	-4	38%	-4	x	u	x
O=c1cc(N2CCOCC2)[nH]c(=O)n1-c1ccc(Cl)cc1	-13	-11%	-7	x	x	x
Cc1ccc(-c2nc3ccccn3c2C=O)cc1	66*	u	32*	-7%	53%	-2%
CC(C)(C)C(=O)OCc1nc(-c2ccc(Cl)cc2)cs1	69*	147%	59*	-1%	377%	u
CCCCc1ccc(NC(=S)N2CCCC2)cc1	69*	u	48*	15%[46.1 µM]	6%	21%[46.1 µM]
O=[N+]([O-])c1ccc(COn2nnc3ccccc32)cc1	45	39%	14*	-2%[46.1 µM]	21%	-4%[46.1 µM]
Cc1cccc(N2C(=O)CSC23CCCCC3)c1	-26	1.5µM*	-1	x	-21%	x
CNC(=S)N(C1=NCC(c2ccc([N+](=O)[O-])cc2)S1)c1ccccc1 (stereo unspecified)	56*	13µM*	39*	-24%[46.1 µM]	-33%	-2%[46.1 µM]
Cc1ccc([C@@H]2CC=C(C(=O)O)[C@H](c3ccccc3)N2S(=O)(=O)c2ccc(C)cc2)cc1	x	49%	x	x	-2%	x
COc1ccc(C(=O)N[C@H](C(=O)NCCCn2nc(C)cc2C)C(C)C)cc1	x	x	x	15%	x	-8%
O=C(O)/C=C/C(=O)Nc1ccc(OCc2ccccc2)cc1	54	42%	19*	15%[46.1 µM]	38%	-21%
C/C(=N\NC(=O)c1cc2ccccc2cc1O)c1ccc2c(c1)OCO2	57	5.2µM*	18	6%	6.6µM*	6%
N#CC1=C(N)C(C#N)(C#N)C(c2cccnc2)C2CCCC=C12 (stereo unspecified)	-4	-11%	-8	x	-2%	x
CCN=c1scc(C)n1/N=C/c1ccc(O)c(O)c1O	49	7.4µM*	25*	u	u	1%
CC(C)(C)C(=O)COC(=O)CCc1nc2ccccc2[nH]c1=O	20	16%	0	-3%[46.1 µM]	33%	3%
